Assay [1] can be described thus: qHTS assay to identify small molecule antagonists of the thyroid receptor (TR) signaling pathway - cell viability counter screen (AID 743064). Also: nearly all actives have a fitted effect of over 50% in size. The essentials: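 GH3.TRE-Luc rat pituitary cells carrying a TRE-luciferase reporter were treated with compound plus 1 nM T3 (final) for 23.5 h at 37 °C. Viability was then read in the same wells by CellTiter-Fluor fluorescence after a further 30 min.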

The nature of assay [2]: qHTS assay to identify small molecule antagonists of the thyroid receptor (TR) signaling pathway (AID 743065). Also: series mostly up to about 70 µM; nearly all actives have a fitted effect of over 55% in size. Put shortly:
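GH3.TRE-Luc rat pituitary cells (two TREs driving luciferase) were dosed with compound, then stimulated with 1 nM T3 (final) for 23.5 h at 37 C. ONE-Glo luminescence was the read-out, with CellTiter-Fluor fluorescence as the cytotoxicity counter-screen.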

Assay [3] has as its system thyroid hormone receptor (rat, GH3 cells). Kind of assay: qHTS assay to identify small molecule agonists of the thyroid receptor (TR) signaling pathway (AID 743066; calls by dose curve).
The target in assay [4] is Estrogen receptor (Homo sapiens) (UniProt P03372). Description: qHTS assay to identify small molecule antagonists of the estrogen receptor alpha (ER-alpha) signaling pathway (AID 743069; active = well fitted curve in the direction sought with a large enough effect in the signal ratio in the repeat runs, not every such curve was filed as active; the % refers to the signal ratio). Put shortly: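 Reporter cells (ER-alpha-bla, HEK293 background) are conditioned overnight in stripped-serum medium (2% charcoal-stripped FBS). Compound and 17beta-estradiol exposure runs 18 hr at 37C, 5% CO2.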
Chain of Estrogen receptor (Homo sapiens) (P03372 whole entry, looked up): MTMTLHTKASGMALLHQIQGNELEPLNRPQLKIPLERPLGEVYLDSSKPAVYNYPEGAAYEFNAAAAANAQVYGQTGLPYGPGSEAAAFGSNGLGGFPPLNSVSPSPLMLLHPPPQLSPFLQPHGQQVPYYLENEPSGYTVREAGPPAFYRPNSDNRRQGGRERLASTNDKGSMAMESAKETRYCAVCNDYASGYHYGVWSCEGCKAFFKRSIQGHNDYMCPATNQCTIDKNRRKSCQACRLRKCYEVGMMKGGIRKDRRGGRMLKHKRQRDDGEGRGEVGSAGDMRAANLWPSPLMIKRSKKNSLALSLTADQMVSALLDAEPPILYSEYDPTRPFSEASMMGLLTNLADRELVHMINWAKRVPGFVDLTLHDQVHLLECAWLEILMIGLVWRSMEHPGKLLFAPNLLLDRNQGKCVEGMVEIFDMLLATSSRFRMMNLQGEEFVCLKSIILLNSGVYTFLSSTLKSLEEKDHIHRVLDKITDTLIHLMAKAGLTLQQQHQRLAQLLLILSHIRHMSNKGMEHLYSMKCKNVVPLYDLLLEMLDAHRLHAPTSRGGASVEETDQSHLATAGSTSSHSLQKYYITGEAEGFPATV

The nature of assay [5]: qHTS assay to identify small molecule antagonists of the estrogen receptor alpha (ER-alpha) signaling pathway - cell viability counter screen (AID 743074; calls by dose curve;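 also: HEK293 cells carrying ER-alpha-UAS-bla reporter stimulated with 17beta-estradiol; nearly all actives have a fitted effect of over 45% in size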).
The target in assay [6] is Estrogen receptor (Homo sapiens) (UniProt P03372). Kind of assay: qHTS assay to identify small molecule agonists of the estrogen receptor alpha (ER-alpha) signaling pathway (AID 743075; calls by dose curve;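 also: HEK293 GripTite cells with ER-alpha and UAS-driven beta-lactamase reporter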).
For assay [7] the target is unchanged. Kind of assay: qHTS assay to identify small molecule agonists of the estrogen receptor alpha (ER-alpha) signaling pathway using the BG1 cell line (AID 743079). Also: nearly all actives have a fitted effect of over 20% in size. Also: potency is read from the fitted curve at half-maximal effect.
Assay [8] in a line: qHTS assay to identify small molecule antagonists of the estrogen receptor alpha (ER-alpha) signaling pathway using the BG1 cell line (AID 743080; calls by dose curve;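 also: BG1 cells stimulated with 17beta-estradiol alongside compound; nearly all actives have a fitted effect of over 25% in size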; also: potency is read from the fitted curve at half-maximal effect). Put shortly:
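Quantitative HTS on the Tox21 10K library: BG1 cells with endogenous ER-alpha and ERE-luciferase reporter, 17beta-estradiol stimulation, 21.5 h compound exposure, luminescence endpoint with parallel fluorescence cytotoxicity counter-read.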

The nature of assay [9]: qHTS assay to identify small molecule antagonists of the estrogen receptor alpha (ER-alpha) signaling pathway using the BG1 cell line - cell viability counter screen (AID 743081).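 Also: compound given together with 17beta-estradiol as the ER stimulus; series mostly up to about 70 µM; nearly all actives have a fitted effect of over 45% in size.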
Another assay deals with Aromatase (Homo sapiens) (UniProt P11511). Kind of assay: qHTS assay to identify aromatase inhibitors (AID 743083). Also: series mostly up to about 70 µM; nearly all actives have a fitted effect of over 55% in size.
Chain of Aromatase (Homo sapiens) (P11511 whole entry, looked up): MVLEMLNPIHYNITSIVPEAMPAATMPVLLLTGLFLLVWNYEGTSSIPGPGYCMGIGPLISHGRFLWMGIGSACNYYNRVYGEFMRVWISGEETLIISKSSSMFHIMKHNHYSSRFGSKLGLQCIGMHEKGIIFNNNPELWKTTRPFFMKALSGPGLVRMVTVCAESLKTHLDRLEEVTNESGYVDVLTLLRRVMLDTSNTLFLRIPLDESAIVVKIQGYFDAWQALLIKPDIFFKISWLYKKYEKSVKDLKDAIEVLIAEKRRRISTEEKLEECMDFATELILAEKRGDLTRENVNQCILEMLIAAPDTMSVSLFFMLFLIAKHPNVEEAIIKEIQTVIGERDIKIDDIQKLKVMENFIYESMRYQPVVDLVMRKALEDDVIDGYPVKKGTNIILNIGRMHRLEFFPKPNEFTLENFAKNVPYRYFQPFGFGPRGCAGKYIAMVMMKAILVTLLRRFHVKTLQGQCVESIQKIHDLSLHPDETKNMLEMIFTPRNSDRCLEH
Assay [10] in a line: qHTS assay to identify aromatase inhibitors - cell viability counter screen (AID 743084).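 Also: cells stimulated with testosterone during compound exposure; nearly all actives have a fitted effect of over 55% in size.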
Assay [11] has as its target Aryl hydrocarbon receptor (Homo sapiens) (UniProt P35869). Kind of assay: qHTS assay to identify small molecule that activate the aryl hydrocarbon receptor (AhR) signaling pathway (AID 743085). Also: nearly all actives have a fitted effect of over 15% in size. Also: potency is read from the fitted curve at half-maximal effect.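 As to activation: HG2L7.5c1 human HepG2 liver cells with stably integrated DRE-driven firefly reporter; series mostly up to about 70 µM.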 The essentials: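 HepG2 cells (HG2L7.5c1) stably carrying a firefly luciferase reporter driven by 20 dioxin responsive elements were exposed to compound for 24 h at 37C after a 5 h settling period; luminescence rise (ONE-Glo) indicated activation.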

The nature of assay [12]: qHTS assay to identify small molecule that activate the aryl hydrocarbon receptor (AhR) signaling pathway - cell viability counter screen (AID 743086).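 Also: HepG2 liver cells carrying the AhR DRE luciferase reporter; series mostly up to about 70 µM; nearly all actives have a fitted effect of over 45% in size.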 The essentials:
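HepG2-AhR-luc (HG2L7.5c1) cells, 4000/well, treated 24 h at 37 C with compound; viability measured as CellTiter-Fluor fluorescence after 30 min in the same wells as the luciferase read.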

In assay [13] the target is Peroxisome proliferator-activated receptor gamma (Homo sapiens) (UniProt P37231). Kind of assay: qHTS assay to identify small molecule agonists of the peroxisome proliferator-activated receptor gamma (PPARg) signaling pathway (AID 743094; active = well fitted activation curve with a large enough effect in the signal ratio in the repeat runs, not every such curve was filed as active; the % refers to the signal ratio). Put shortly:
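Following 5 h plating at 37C, PPARg-bla HEK293H cells receive compound or DMSO for 17 h; fluorescence intensity is recorded after LiveBLAzer B/G loading for 1 h at room temperature.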

Several values for one entry are separate records, joined by “and”; a condition that tells them apart may be missing. Identical values can stand only once. Inconclusive results are not listed. Where a structure was tested more than once in an assay, its records may differ in their call. Activity calls are given as the source filed them. Unless noted, calls follow the shape of the dose curve; as a rule, active = well fitted curve in the direction sought with a large enough effect in the repeat runs; inconclusive = weak or mixed curves; inactive = no such curve, though single readings can be large; an effect the other way counts as inactive or inconclusive.

Chain of Peroxisome proliferator-activated receptor gamma (Homo sapiens) (P37231 whole entry, looked up): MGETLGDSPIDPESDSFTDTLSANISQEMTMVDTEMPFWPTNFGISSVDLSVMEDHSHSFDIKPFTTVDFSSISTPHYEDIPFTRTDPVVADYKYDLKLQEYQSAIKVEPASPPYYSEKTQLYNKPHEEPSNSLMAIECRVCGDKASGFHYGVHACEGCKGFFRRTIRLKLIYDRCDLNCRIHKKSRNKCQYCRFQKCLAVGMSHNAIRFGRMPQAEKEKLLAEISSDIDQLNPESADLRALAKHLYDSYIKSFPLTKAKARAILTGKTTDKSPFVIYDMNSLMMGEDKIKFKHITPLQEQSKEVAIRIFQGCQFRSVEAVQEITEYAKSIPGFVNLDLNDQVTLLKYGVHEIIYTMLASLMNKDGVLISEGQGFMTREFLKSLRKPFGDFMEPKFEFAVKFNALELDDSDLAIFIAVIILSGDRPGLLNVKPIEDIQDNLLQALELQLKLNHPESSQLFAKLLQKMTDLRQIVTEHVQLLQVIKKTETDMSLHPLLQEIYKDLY
Chain of Aryl hydrocarbon receptor (Homo sapiens) (P35869 whole entry, looked up): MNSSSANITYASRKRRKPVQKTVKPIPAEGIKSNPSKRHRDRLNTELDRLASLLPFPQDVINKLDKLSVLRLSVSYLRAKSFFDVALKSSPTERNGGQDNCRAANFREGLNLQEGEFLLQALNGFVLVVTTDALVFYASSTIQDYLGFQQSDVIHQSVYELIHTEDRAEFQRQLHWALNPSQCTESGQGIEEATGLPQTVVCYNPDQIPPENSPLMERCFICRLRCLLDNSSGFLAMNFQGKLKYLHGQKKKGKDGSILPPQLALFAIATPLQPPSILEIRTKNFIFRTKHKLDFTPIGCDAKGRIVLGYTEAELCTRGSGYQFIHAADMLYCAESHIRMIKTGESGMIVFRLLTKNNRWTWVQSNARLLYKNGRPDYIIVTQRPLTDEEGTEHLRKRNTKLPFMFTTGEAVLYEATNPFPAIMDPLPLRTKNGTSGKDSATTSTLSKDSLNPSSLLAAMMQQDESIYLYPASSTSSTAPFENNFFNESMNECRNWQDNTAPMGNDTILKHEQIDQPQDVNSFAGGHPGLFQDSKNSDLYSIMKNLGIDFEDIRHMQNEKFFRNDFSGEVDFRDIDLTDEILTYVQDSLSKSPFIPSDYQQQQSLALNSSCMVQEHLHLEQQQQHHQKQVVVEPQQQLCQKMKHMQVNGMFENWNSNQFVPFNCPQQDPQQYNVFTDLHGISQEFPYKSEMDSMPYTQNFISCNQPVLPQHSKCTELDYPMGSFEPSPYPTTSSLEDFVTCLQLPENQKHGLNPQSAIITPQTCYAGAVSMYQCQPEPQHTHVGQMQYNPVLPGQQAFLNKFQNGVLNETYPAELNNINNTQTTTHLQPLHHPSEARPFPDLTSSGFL

Take `O=C1c2c(O)cccc2[C@H]([C@@H]2O[C@H](CO)[C@@H](O)[C@H](O)[C@H]2O)c2cc(CO)cc(O)c21`: the Potency entry in assay [1], in [2], in assay [3], in assay [4], in assay [5] and in assay [6] was “inactive” each time. Also, the Potency entry (in assay [8]; in assay [9]; in the assay with Aromatase (Homo sapiens); in assay [10]; in assay [11]; in [12]) was “inactive” throughout. Further, the Potency result in [13] is “inactive”. In addition, in assay [7], the Potency was 13.3 µM (active) and inactive.
`O=C(O)COc1ccc(C(=O)c2cccs2)c(Cl)c1Cl`: the Potency result in [1], in assay [2], in [3], in [4], in assay [5] and in [6] was “inactive” in each case. Further, the Potency entry (in assay [7]; in assay [8]; in assay [9]; in the assay with Aromatase (Homo sapiens); in assay [10]; in assay [11]) was “inactive” throughout. The Potency entry in [12] and in [13] was “inactive” in each case.
`CCOC(=O)COc1ccc2c(=O)cc(-c3ccccc3)oc2c1`: the Potency entry in assay [1], in assay [2], in assay [3], in assay [4], in assay [5] and in assay [6] was “inactive” in each case. The Potency result (in assay [7]; in assay [8]; in assay [9]; with Aromatase (Homo sapiens); in assay [10]; in [11]) was “inactive” in each case. The Potency entry in assay [12] and in assay [13] was “inactive” in each case.
As to `CN[C@@H]1[C@@H](O[C@H]2O[C@H](CO)[C@@H](N)[C@H](O)[C@H]2O)O[C@H]2C[C@@H](N)[C@@H](O[C@H]3[C@H](O)[C@@H](O)[C@H](N)C[C@@H]3N)O[C@@H]2[C@@H]1O`, the Potency result in assay [1], in assay [2], in assay [3], in assay [4], in assay [5] and in [6] was “inactive” in each case. In addition, the Potency entry (in [7]; in assay [8]; in assay [9]; in the assay with Aromatase (Homo sapiens); in assay [10]; in assay [11]) was “inactive” each time. For the same compound, the Potency entry in assay [12] and in assay [13] was “inactive” each time.
With `O=C(O)CCCC/C=C(\c1ccccc1)c1cccnc1`, the Potency entry in assay [1], in assay [2], in [3], in assay [4], in assay [5] and in assay [6] was “inactive” throughout. The Potency result (in assay [7]; in assay [8]; in [9]; with Aromatase (Homo sapiens); in [10]; in assay [11]) was “inactive” throughout. Besides, the Potency result in [12] and in assay [13] was “inactive” each time.
Regarding `C=C(Nc1ccc(OCC)cc1)Nc1ccc(OCC)cc1`, the Potency entry in [1], in assay [2], in assay [3], in assay [4], in assay [5] and in [6] was “inactive” each time. Further, the Potency result (in assay [7]; in assay [8]; in assay [9]; with Aromatase (Homo sapiens); in [10]; in assay [11]) was “inactive” each time. For the same compound, the Potency entry in assay [12] and in [13] was “inactive” each time.
For `N=C(N)n1cccn1`, the Potency result in assay [1], in assay [2], in assay [3], in [4], in assay [5] and in assay [6] was “inactive” each time. In addition, the Potency entry (in assay [7]; in assay [8]; in [9]; with Aromatase (Homo sapiens); in assay [10]; in [11]) was “inactive” each time. Also, the Potency result in assay [12] and in [13] was “inactive” in each case.
Turning to `CC(C)CCC[C@@H](C)[C@H]1CC[C@H]2[C@@H]3CC=C4C[C@@H](O)CC[C@]4(C)[C@H]3CC[C@]12C`, the Potency entry in assay [1], in assay [2], in assay [3], in assay [4], in [5] and in assay [6] was “inactive” throughout. Further, the Potency result (in assay [7]; in assay [8]; in [9]; with Aromatase (Homo sapiens); in assay [10]; in [11]) was “inactive” throughout. Also, the Potency entry in [12] and in assay [13] was “inactive” in each case.
With `CC(=NCc1ccccc1)c1ccccc1O`, the Potency result in assay [1], in assay [2], in assay [3], in [4], in assay [5] and in [6] was “inactive” each time. The Potency entry (in [7]; in assay [8]; in assay [9]; in the assay with Aromatase (Homo sapiens); in [10]; in assay [11]) was “inactive” in each case. Besides, the Potency entry in assay [12] and in assay [13] was “inactive” in each case.
Turning to `CCC[C@@H]1C[C@@H](C(=O)N[C@@H]([C@H]2O[C@H](SC)[C@H](OP(=O)(O)O)[C@@H](O)[C@H]2O)[C@H](C)Cl)N(C)C1`, the Potency entry in assay [1], in [2], in assay [3], in [4], in assay [5] and in assay [6] was “inactive” throughout. Further, the Potency entry (in assay [7]; in assay [8]; in [9]; with Aromatase (Homo sapiens); in assay [10]; in assay [11]) was “inactive” in each case. For the same compound, the Potency result in assay [12] and in assay [13] was “inactive” each time.
Regarding `CC1=C(/C=C/C(C)=C/C=C/C(C)=C/C=C/C=C(C)/C=C/C=C(C)/C=C/C2=C(C)CCCC2(C)C)C(C)(C)CCC1`, the Potency entry in assay [1], in assay [2], in assay [3], in assay [4], in assay [5] and in assay [6] was “inactive” in each case. Besides, the Potency entry (in assay [7]; in assay [8]; in [9]; in the assay with Aromatase (Homo sapiens); in assay [10]; in assay [11]) was “inactive” each time. Further, the Potency entry in assay [12] and in assay [13] was “inactive” throughout.
For `CC(C)=CCC/C(C)=C/CC/C(C)=C/CC/C(C)=C/CC1=C(C)C(=O)c2ccccc2C1=O`, the Potency entry in assay [1], in [2], in assay [3], in assay [4], in assay [5] and in assay [6] was “inactive” in each case. Besides, the Potency result (in assay [7]; in assay [9]; with Aromatase (Homo sapiens); in assay [10]; in assay [12]; in assay [13]) was “inactive” throughout. In addition, the Potency result in [8] was “inactive and 9.44 µM (active)”; in assay [11] it was 10.6 µM (active).
With `C=CC1=C(C(=O)O)N2C(=O)[C@@H](NC(=O)/C(=N\O)c3csc(N)n3)[C@H]2SC1` (stereo in doubt), the Potency entry in [1], in [2], in assay [3], in [4], in [5] and in assay [6] was “inactive” in each case. The Potency entry (in assay [7]; in [8]; in [9]; in the assay with Aromatase (Homo sapiens); in [10]; in assay [11]) was “inactive” each time. In addition, the Potency result in assay [12] and in [13] was “inactive” each time.
For the compound `O=C(O)c1ccc(NC2OC[C@@H](O)[C@H](O)[C@H]2O)cc1` (stereo not given in full), the Potency result in assay [1], in [2], in assay [3], in assay [4], in assay [5] and in [6] was “inactive” throughout. Also, the Potency entry (in assay [7]; in assay [8]; in [9]; in the assay with Aromatase (Homo sapiens); in assay [10]; in assay [11]) was “inactive” each time. Moreover, the Potency result in [12] and in assay [13] was “inactive” throughout.
Take `CC1CCCC(C)N1NC(=O)c1ccc(Cl)c(S(N)(=O)=O)c1` (stereo not given): the Potency entry in assay [1], in assay [2], in assay [3], in assay [4], in assay [5] and in assay [6] was “inactive” each time. The Potency result (in [7]; in assay [8]; in assay [9]; with Aromatase (Homo sapiens); in assay [10]; in assay [11]) was “inactive” each time. Moreover, the Potency result in assay [12] and in [13] was “inactive” in each case.

The record behind these values is PubChem BioAssay (Tox21).
